# ChEMBL document CHEMBL4513216, “Probing the Open Global Health Chemical Diversity Library for Multistage-Active Starting Points for Next-Generation Antimalarials” (ACS Infect Dis, 2020)
# Out of some 68,000 compounds screened, about 2,700 (4%) showed an effect of 50% or more. The sample holds strong results, similar compounds and a random draw of the others, so the mix is not that of the screen.
# Test system: Plasmodium berghei
# Test: Screen against P. berghei liver stage (PbLuc), transformed with Luciferase, at 2uM
# Assay type: functional, HepG2
# Details: tested at 2 uM
row,Structure (SMILES),INHIBITION
1,CNS(=O)(=O)c1ccc(CNC(=O)C2CCCO2)cc1 (stereo unspecified),52.17%
2,Cc1nccn1-c1ccc(NC(=O)C2CCCN2Cc2ccoc2)cc1 (stereo unspecified),29.13%
3,Cn1cc(I)c(C(=O)NCCCn2cc(Br)cn2)n1,-6.71%
4,Cn1c(C2CC2)nc2c1CCN(CCOc1ccccc1C#N)C2,-16.16%
5,COC(=O)N1CCCC(NC(=O)NCc2ccc(C)nc2)C1 (stereo unspecified),22.07%
6,COc1cc(C)ccc1C(=O)N1CCC2(CCC(=O)N(C(C)C)C2)CC1,-4.62%
7,CC(C)CN1CCc2[nH]cnc2C12CCN(C(=O)c1cnn(C)c1)CC2,51.14%
8,CCOc1ccccc1OC1CCN(C(=O)c2cnsn2)CC1,14.06%
9,Cc1nc(CNC(=O)C(C)Oc2ccccc2F)no1 (stereo unspecified),-8.04%
10,Cn1cc(CN2CCOC[C@H]2c2nc(C(C)(C)C)co2)c2ccccc21,50.17%
11,CCCc1nc(N2CCCN(c3ncccn3)CC2)c2cnn(C)c2n1,17.73%
12,c1cc(CNCc2ccnc(N3CCOCC3)c2)c2c(c1)OCCO2,1.22%
13,CCN1CCN(Cc2ccnc(-c3cccnc3)n2)CC1,15.58%
14,CN(Cc1ccccc1)C(=O)CN1CCCC(Cn2cncn2)C1 (stereo unspecified),45.5%
15,CC(C)c1cc(NC2CCCN(C(=O)c3cccs3)C2)ncn1 (stereo unspecified),-13.8%
16,CC(C)CN1CCCC1c1ccc(C(=O)Nc2cn(C)nn2)s1 (stereo unspecified),-28.11%
17,CCCC(=O)N1CCC2(CC1)CC(NC(C)=O)c1ccccc1O2 (stereo unspecified),-25.44%
18,CN(CCCNC(=O)N1CCCC1c1ccsc1)c1ccccn1 (stereo unspecified),63.95%
19,CC(Cn1cccn1)C(=O)N1CCC(Nc2cccnn2)CC1 (stereo unspecified),57.23%
20,CC(=O)NCCCSC1CCCN(c2ccccc2Cl)C1=O (stereo unspecified),-1.89%
21,O=C(C1CCCCC1)N1CCC2(COc3ncccc3S(=O)(=O)N2)C1 (stereo unspecified),-15.49%
22,CCc1nc(CN(C)C2CCN(CCn3cccn3)C2)no1 (stereo unspecified),51.94%

row,Structure (SMILES),INHIBITION
1,CCc1cnc(CN(C(C)=O)C2CCN(CCc3cnn(C)c3)C2)o1 (stereo unspecified),1.61%
2,CN1CCN(C[C@H]2CC[C@@H](Cc3ccc4c(c3)OCO4)O2)CC1,25.69%
3,CCc1nc(CN(C)c2nccc(N3CCCC(O)C3)n2)no1 (stereo unspecified),11.38%
4,Fc1cccc(C2CCCCN2Cc2nc(-c3cnccn3)no2)c1 (stereo unspecified),58.69%
5,COC(=O)Cn1ccc(NS(=O)(=O)c2ccc3c(c2)CCC3)n1,53.98%
6,O[C@@H]1C[C@@H](c2nc(-c3cccnc3)no2)N(C2CCOCC2)C1,-14.24%
7,CCOC(=O)C(C)Nc1cccc(COCc2ccco2)c1 (stereo unspecified),-5.44%
8,O=C1[C@H]2CN(C3CCOCC3)C[C@H]2CN1Cc1cccc(F)c1,66.67%
9,Cc1cc(CCC2CN(Cc3ccccc3C(=O)O)CCO2)ncn1 (stereo unspecified),0.3%
10,CC(=O)N1CCC2(CCCN(S(=O)(=O)c3ccc(F)cc3)C2)C1 (stereo unspecified),-8.04%
11,Cc1nn(CCC#N)c(C)c1CCC(=O)N(C(C)C)C1CC1,52.6%
12,O=C(c1ccncc1)N1CCCC1C1CCN(Cc2ccccc2)CC1 (stereo unspecified),45.82%
13,CCc1cnc(CN(C(C)=O)C2CCN(CCS(C)(=O)=O)C2)o1 (stereo unspecified),-9.62%
14,COc1cc(C)c(S(=O)(=O)CC(=O)N(C)C(C)C)cc1OC,10.72%
15,c1cc(C2CCCN2CC2CC2)n[nH]1 (stereo unspecified),13.02%
16,CCCc1nc(CN2CCOC(Cn3cncn3)C2)cs1 (stereo unspecified),53.98%
17,CC(=O)N1CCN(C(=O)CN2CCc3c(ncn3C3CC3)C2)CC1,37.52%
18,Cc1ccc(C(=O)N(C)Cc2nccn2CC(F)(F)F)cn1,-4.59%
19,Cc1[nH]c2ccc(CNc3cc(C(=O)NC(C)C)ccn3)cc2c1C,15.46%
20,CCOC1CCC2(CCN(C(=O)c3c[nH]cn3)CC2)c2ccccc21 (stereo unspecified),28.46%
21,COCCC1COC2(CCN(C(=O)Cc3ccccc3)CC2)C1 (stereo unspecified),-19.07%
22,CCN(Cc1cccs1)C(=O)c1ccc(=O)n(C)c1,50.59%

row,Structure (SMILES),INHIBITION
1,CCS(=O)(=O)N1C[C@H]2CN(c3cnn(C)c3)C(=O)[C@H]2C1,-33.15%
2,COc1ccc2[nH]cc(C(=O)CNc3nc(C)cs3)c2c1,20.71%
3,Cc1ccccc1OCC(=O)N1CCN(C2CCOC2=O)CC1 (stereo unspecified),-42.29%
4,O=C(CCN1CCCCO1)NC1CCCN(CC2CCCCC2)C1 (stereo unspecified),-0.88%
5,Cc1cccc(CSc2nnc(C)n2CC(N)=O)c1,20.41%
6,CCn1cc2c(n1)CN(Cc1ccncc1)CC2COCC1CC1 (stereo unspecified),14.94%
7,COc1cc(O)ccc1CN1CCN(C2CCc3ccccc3C2)CC1 (stereo unspecified),31.9%
8,CCn1ncc(C(=O)NCCc2nc(-c3ccc(C)cc3)n[nH]2)c1C,-0.21%
9,COc1nccc(N2CC[C@H](CO)[C@@H](O)C2)c1C#N,5.38%
10,Cn1nc(Cn2cccn2)c2c1CN(Cc1ccsc1)C2,15.9%
11,Cc1cc(C)cc(N(C)S(=O)(=O)c2cc3c(c(C(=O)O)c2)OCCO3)c1,34.46%
12,CCS(=O)(=O)c1ccc2oc([C@H]3CCN(Cc4ccccn4)C3)nc2c1,30.4%
13,CCN(Cc1cccc(-c2ccncc2)c1)S(N)(=O)=O,20.14%
14,CC(C)CC(O)C1CCN(C(=O)c2coc(CN3CCOCC3)c2)CC1 (stereo unspecified),13.19%
15,CCCN1CCCN(C(=O)c2ccc(Oc3cccnc3)cc2)CC1,35.37%
16,CNC(=O)[C@H]1C[C@@H]2CN(S(=O)(=O)c3cccc(C)c3)C[C@@H]2N1C,27.95%
17,Cc1cc(C)n2c(CCCNS(=O)(=O)c3ccc(F)cc3)nnc2n1,6.62%
18,CC(=O)N1CCC(C(=O)c2cc(C)cnc2N)CC1,27.16%
19,NC(=O)CC1CCCN(c2cncc(OCc3ccccc3)n2)C1 (stereo unspecified),31.78%
20,CC(C)(C(=O)N1CCC(CS(N)(=O)=O)CC1)c1ccccc1F,30.06%
21,Cc1nc(SC2CCN(c3sccc3C#N)C2=O)oc1C (stereo unspecified),32.26%
22,Cc1ccc2[nH]c(-c3cn(C4CCNCC4)nn3)nc2c1C,68.42%

row,Structure (SMILES),INHIBITION
1,CCOC(C)C(=O)NS(=O)(=O)c1cccc2cc(C)cnc12 (stereo unspecified),9.27%
2,COc1ccc(CC(=O)N2CCC(c3nncn3C)CC2)cc1F,54%
3,O=C(c1csnn1)N1CCc2[nH]nc(COc3cccc(Cl)c3)c2C1,47.89%
4,O=C(Nc1ccc2c(c1)OCO2)N1CCN(CCn2ccnc2)CC1,58.59%
5,NCc1cn(CC2CCCN(C(=O)NCCc3ccc(F)cc3)C2)nn1 (stereo unspecified),62.51%
6,CN(Cc1ccco1)[C@@H]1CN(Cc2ccc(F)cc2)[C@@H]2CCCO[C@H]12,-12.36%
7,CC(C(=O)N1CCN(c2ccccc2)CC1)n1cc(Br)cn1 (stereo unspecified),-34.08%
8,CCC(CC)c1cc(CNC(=O)N2CCCC(C(=O)NC)C2)on1 (stereo unspecified),59.8%
9,Cn1ccnc1CNC1CCCN(Cc2noc(C3CC3)n2)C1 (stereo unspecified),50.32%
10,CCc1nnc(CN(C)C2CCCN(Cc3noc(C4CC4)n3)C2)o1 (stereo unspecified),-7.13%
11,N#Cc1ccc(OC2CCN(CC(=O)NCC3CCCO3)CC2)cc1 (stereo unspecified),-27.4%
12,CN1CCO[C@@H]2CN(C(=O)Cc3cccs3)CC[C@@H]2C1,52.96%
13,CC(C)COC1CC2(CCN(Cc3nccn3C)CC2)C1,58.93%
14,COc1cccc2c1N(Cc1nc(C3CC3)no1)CCC2,64.22%
15,CC(C)c1cccc(N2CCCC3(CCC(=O)N(C4CC4)C3)C2)n1 (stereo unspecified),-90.99%
16,CCc1cc(NCCCC2CCOC2)n2nccc2n1 (stereo unspecified),-3.6%
17,Cc1cc2c(o1)CC(C)(C)CC2NC(=O)CNC(=O)C1CC1 (stereo unspecified),-22.24%
18,N#Cc1ccc(CNC(=O)NC2CCN(CC(F)F)CC2)cc1,-39.58%
19,Cc1sc(-n2cnnn2)c(C(=O)NC(C)C)c1C,-21.53%
20,Cc1oncc1C(=O)N1CCc2ncnc(-c3cnn(C)c3)c2CC1,33.74%
21,O=S(=O)(c1cccc(F)c1)N1C[C@H]2CC[C@@H](C1)N(Cc1ccccc1)C2,-13.58%
22,NC(=O)N1CC(OCc2cccc3ccccc23)C1,5.98%

row,Structure (SMILES),INHIBITION
1,COc1cccc(CN2C[C@@H]3COC[C@]3(CNC(=O)C3CC3)C2)c1,-9.07%
2,COCCN(C)Cc1cc(Cl)ccc1OCC(O)CN1CCCCCC1 (stereo unspecified),-55.56%
3,COc1ncccc1CN1C[C@@H]2OCCN(CCN(C)C)[C@@H]2C1,22.18%
4,Cc1noc(C(C)C)c1C(=O)NCCN1CCCCCC1=O,60.21%
5,O=C(NCCN1CCOCC1)c1ccn(COc2ccc(F)cc2)n1,-10.62%
6,CCc1nc(NC(=O)NCCc2cscn2)nn1C,1.88%
7,Cc1ccc(-c2noc([C@@H]3C[C@H](NC(=O)CC(C)(C)C)CN3C)n2)cc1,29.3%
8,CCC(=O)N1CCN(Cc2cnc(C)nc2)[C@H]2CS(=O)(=O)C[C@H]21,-36.29%
9,Cc1noc(C2CCCN(C(=O)c3ccc(Br)o3)C2)n1 (stereo unspecified),3.9%
10,CC(C)OCCN1CCC(C(=O)c2cc(F)ccc2F)CC1,50.76%
11,CCn1nc(CC(C)C)cc1C(=O)NCc1c(C)cc(C)nc1OC,39.16%
12,Cc1nonc1CN(C)Cc1c[nH]nc1-c1ccc(F)cc1F,2.59%
13,COC1[C@@H]2CC[C@H]1CN(c1nc(C)nc3ccsc13)C2 (stereo partly specified),-67.34%
14,OC(CN1CCN(Cc2cccnc2)CC1)c1cccs1 (stereo unspecified),-11.22%
15,CN(C)C(=O)CN1CCn2cc(Cn3cccn3)nc2C1,14.47%
16,O=C(C1CC1)N1CCN(C(=O)CSc2ccccn2)[C@H]2CS(=O)(=O)C[C@H]21,-32.88%
17,CC(C)Cc1noc(CN(C)C2CCS(=O)(=O)C2)n1 (stereo unspecified),-12.52%
18,COc1ccc2c(c1)OCC(CNC(=O)c1cc[nH]c1C)C2 (stereo unspecified),23.79%
